Compound activity deposited in PubChem by several laboratories.
This is a sample that favours compounds with a hit; in the whole collection about 3.6% have one here.
NRP1-CendR mod: alters CendR peptide binding to human NRP-1; O14786; FAM-RPARPAR peptide binding to NRP-1, fluorescence polarization; inhibition, % at 25 µM; hit rate 0.85% among 360,000;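 active = inhibition or corrected inhibition above about 18%, plus a signal ratio from 0.5 to 1.5, limit read from the data, passing the limit was not always enough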
CRFBP-R2 block: CRF-BP/CRF-R2 complex antagonism. hit rate 0.59% among 350,000. inhibition, % at 11.8 µM. AID 588475. HEK293 CRF-R2/CRF-BP, CRF-induced calcium fluorescence;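 active = inhibition of the ligand-induced calcium signal above about 50% at the single tested concentration, limit read from the data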
FAS-TE inh: FAS thioesterase (human) inhibition; AID 602261; P49327; recombinant FAS-TE, OMFH fluorogenic substrate, fluorescence endpoint; inhibition, % at 15 µM; hit rate 0.67% among 360,000;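 active = compounds whose normalised, plate-corrected inhibition of enzyme fluorescence in the single-dose primary screen is 50% or more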;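 note: 0% = DMSO with enzyme and 100% = substrate without enzyme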
NadD inh: inhibitors of Staphylococcus aureus NadD. AID 602399. hit rate 0.78% among 360,000. inhibition, % at 20 µM. purified NadD enzyme, colorimetric absorbance read-out; in the data active = inhibition above about 26%
Myeloid diff 2: compounds promoting myeloid differentiation | hit rate 1% among 360,000 | calls only at 10 µM | ER-HoxA9 myeloid progenitors, lysozyme-GFP differentiation, flow cytometry;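 active = normalized GFP-positive differentiation at or above the plate's own cutoff, the solvent-only control mean plus 3 SD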;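 note: cells exposed to compound for four days before flow analysis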
* = called active by the depositor; i = inactive; ? = inconclusive; / = no result shown; + = active, no number; ! = a repeat was not active.

SMILES | NRP1-CendR mod | CRFBP-R2 block | FAS-TE inh | NadD inh | Myeloid diff 2
CCC(C)(C)C(=O)Nc1ccc(C(N)=O)cc1 | 18 | -15 | -4 | -6 | i
O=C1C(Cl)=C(Nc2ccc3cn[nH]c3c2)C(=O)c2ccccc21 | 22 | 95* | 34 | 11 | ?
Cc1cccnc1C1=NOC(Cc2ccccc2)C(=O)N1CCOc1ccc(F)cc1 (stereo not drawn) | 0 | / | 29 | -7 | i
COc1ccc(CN(C)C(=O)CCNS(=O)(=O)c2ccccc2)c(OC)c1 | 29* | -3 | -6 | 2 | i
Cc1ccccc1NC(=O)c1sc2nc(N3CCOCC3)c3c(c2c1N)CCCC3 | 33* | 8 | 20 | 20 | i
Cc1ccccc1Oc1ccc2c(c1)[C@@H]1C[C@H](N(C)C(=O)Nc3cc(Cl)cc(Cl)c3)[C@H]([C@H](C)O)C(=O)N1CC2 | 35* | -6 | 38 | 20 | i
COc1ccc(N(CC(=O)NCCSc2ccccn2)S(=O)(=O)c2ccccc2)cc1OC | 10 | -10 | -5 | -7 | i
NC(=S)N=Nc1ccc(O)cc1 | 5 | 11 | -8 | 5 | i
COC1(OC)C=CC(=O)C=C1NC(=O)c1ccccc1OC(C)=O | 0 | 104* | -6 | -4 | ?
COc1ccc(/C=N/NC(=O)c2ccc(N(C)S(=O)(=O)c3ccccc3)cc2)cc1 | 8 | 26 | 10 | 6 | i
CC(=O)Nc1ccc(C(=O)N/C(=C/c2ccccc2)C(=O)NCc2ccco2)cc1 | 5 | 0 | -4 | -9 | i
CC(=O)Nc1ccc([N+](=O)[O-])cn1 | 3 | -6 | 1 | 5 | i
CCOC(=O)c1sc(=NC(=O)c2cccs2)n(C)c1C | 7 | -2 | -3 | -4 | i
CC(OC(=O)c1ccc(-c2ccc(O)cc2)cc1)C(=O)NC1CCCCC1C (stereo not drawn) | 3 | 60* | 10 | -6 | i
Cc1cc(C(=O)CSc2nnc(Cc3ccccc3)o2)c(C)n1Cc1ccc2c(c1)OCO2 | -1 | 11 | 11 | -6 | i
COc1ccc(C2C(C#N)=C(N)SC(N)=C2C#N)cc1OC | 128 | -28 | -50 | 5 | +
CCOC(=O)[C@]12CCCC=C1N(Cc1ccco1)C(=O)[C@H](CC(=O)N1CCSCC1)C2 | 20* | / | -6 | -4 | i
CCC1=[N+](C)c2cccc3cccc(c23)N1C | 3 | 5 | -6 | 14 | +
Cc1ccc(-c2nc(CC(=O)Nc3cccc(S(=O)(=O)NC4=NCCC4)c3)cs2)cc1 | -6 | -5 | 6 | -1 | i
CCCCCc1c(-c2cccc(Cl)c2)ncn1CCc1ccccc1OC | 23* | / | 3 | 2 | i
COc1ccc(-n2ncc3c2CC(C)(C)CC3NC(=O)CCN2CCCCC2=O)cc1 (stereo not drawn) | -2 | -9 | -5 | -2 | +
Cc1nc2ccc(N)cc2c(=O)n1Cc1ccc(Cl)cc1 | 2 | 8 | -11 | 1 | i
O=C1c2cccc3c([N+](=O)[O-])ccc(c23)C(=O)N1c1ccccn1 | 15 | 60* | -198 | -1 | ?
CCOc1ccccc1-c1ccc(C(=O)NCc2ccccc2)o1 | 27* | 13 | 22 | -10 | i
O=C(NCCOC(=O)Nc1cccc2ccccc12)OCc1ccccc1 | 11 | 15 | 11 | -11 | i
SMILES | NRP1-CendR mod | CRFBP-R2 block | FAS-TE inh | NadD inh | Myeloid diff 2
O=C(OCCNc1ccc(C(F)(F)F)cc1[N+](=O)[O-])c1cc2ccccc2oc1=O | -209 | 5 | 9 | -2 | i
COc1ccc(-n2c(C)cc(/C=C3/SC(=S)N(C)C3=O)c2C)cc1 | -110 | -47 | 2 | 2 | +
COc1ccc(CCNC(=O)c2ccc(Cl)c(S(=O)(=O)N3CCCCCC3)c2)cc1 | -2 | -7 | 26 | -11 | i
COc1cc(Cl)c(C)cc1NC(=O)CSc1ccc(C)cc1 | -19 | 50* | 34 | 1 | i
COc1ccc(S(=O)(=O)N2CCCCCC2)cc1C(=O)N1CCN(c2ccccc2C)CC1 | 24 | -6 | 37 | -4 | i
CC(C)(C)[C@@H]1COC(=O)[C@H](Cc2ccc(F)cc2)CC/C=C\C[C@@H](CC(=O)NCCO)C(=O)N1 | 2 | -20 | -8 | -11 | i
C#CCOCCOCCOCCNc1nc(N2CCN(C(=O)[C@H](C)n3cc(CCC(=O)O)nn3)CC2)nc(N2CCN(C(=O)[C@H](Cc3ccc(O)cc3)n3cc(CCO)nn3)CC2)n1 | 19 | 3 | -14 | 4 | i
Cc1sc2nc(-c3ccco3)oc(=O)c2c1C | -20 | 4 | 29 | -2 | i
CCN1CCN(Cc2ccc(NC(=O)c3ccc(C)c(NC(=O)C4=NN(c5ccccc5)C(=O)C4)c3)cc2C(F)(F)F)CC1 | -10 | -7 | -11 | 40*! | i
NC(Cc1ccc(Cl)cc1)c1csc(Nc2cc(NCCCO)ncn2)n1 (stereo not drawn) | -2 | / | -5 | -2 | i
C=CCN1C(=O)[C@@H]2Cc3c([nH]c4ccccc34)C(c3ccc(O)cc3)N2C1=S (stereo partly drawn) | -76 | 7 | 12 | -1 | +
CCOC(=O)C1(Cc2cccc(F)c2)CCN(Cc2cnn(CC)c2)CC1 | -3 | -2 | -3 | -1 | i
Cc1ccc(NC(=O)c2ccc3c(c2)OCCO3)cc1S(=O)(=O)Nc1cccc(Cl)c1 | 37* | -21 | 27 | 9 | i
COc1ccc(CCNC(=O)c2cccc3c2C(=O)N(C2CCCCC2)C3)cc1OC | 2 | 74* | 11 | -1 | i
O=C(N/N=C/c1ccccc1Cl)C1CC1 | 13 | 77* | -4 | -5 | i
O=C(Nc1ccccn1)C1CCN(C(=O)c2ccc(Cl)cc2)CC1 | 12 | -5 | -4 | 5 | i
CN(c1ccccc1)S(=O)(=O)c1ccc(NC(=O)CC(=O)c2ccccc2)cc1 | 11 | -23 | 17 | 6 | +
O=C(CSc1nc2ccccc2n1CCc1ccccc1)NC1CCS(=O)(=O)C1 (stereo not drawn) | -6 | 60* | -2 | -8 | i
CC1Sc2ccc(S(=O)(=O)NCCc3ccc(S(N)(=O)=O)cc3)cc2NC1=O (stereo not drawn) | 12 | -6 | -4 | -4 | i
CCn1ncc(C(=O)Nc2ccc([N+](=O)[O-])cc2OC)c1C | -4 | 51* | 4 | 1 | i
COc1ccccc1-c1cc(NC(C)=O)c2ncc(-c3cccc(C(C)=O)c3)n2c1 | 3 | / | 15 | -7 | i
COc1ccc(CCN(C)c2ccc(S(=O)(=O)N3CCCC3)cc2[N+](=O)[O-])cc1OC | 8 | -14 | 11 | -6 | i
CCOC(=O)CNc1ccc2c(c1)OCO2 | 34* | 1 | -5 | 15 | i
COC(=O)c1cc([N+](=O)[O-])c(C)c(C)n1 | 2 | -20 | -3 | -1 | i
O=S(=O)(c1ccccc1F)N1CCN(CCOc2ccccc2)CC1 | 8 | 5 | 8 | -1 | i
CCCC[C@@H]1CNC(=O)C(=O)N1CCCC | -10 | / | -8 | -1 | i
Cc1ccc(/C=C2/SC(=O)NC2=S)o1 | 53* | 35 | -14 | -2 | i
COc1ccc(C(=O)Nc2nnc(CC(=O)N/N=C/c3ccc(O)cc3O)s2)cc1 | -50 | / | -22 | 34* | i
